Consider 8 compounds from PubChem BioAssay (NCI).

Some test systems named below: NCI-H23 lung; NCI-H226 lung; NCI-H322M lung; HOP-62 NSCLC; NCI-H460 lung; HOP-92 NSCLC; NCI-H522 lung; A549/ATCC NSCLC; 786-0 renal; COLO 205 colon; DU-145 prostate; K-562 leukemia; MALME-3M melanoma; MDA-MB-231 breast; RXF 393 renal; SF-268 CNS; SF-295 CNS; SF-539 CNS; UACC-257 melanoma; M14 melanoma.
Holding throughout (assay): NCI-60 one-dose screen, 48 h (100 = growth as untreated, 0 = no growth, -100 = all killed)
Holding throughout (details): 10 µM unless noted

The panel holds about 83,000 compounds, 20% with a hit somewhere; the sample as a whole holds those more often.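 Results are percent growth after 48 hours of single-concentration exposure. 100 means growth as in untreated cells, lower positive values show inhibition; negative values down to -100 show cell death.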 Unmarked numbers belong to inactive results. The source made the active and inactive calls. How the source made its calls: active means growth percent below 10; inactive means the rest.

In the case of `Cc1ccc(NC(=O)c2sc3nc(C)c(C(O)c4ccccc4)cc3c2N)cc1` (stereo not given), the growth in the test with NCI-H23 lung is 26.4%; in the test with NCI-H226 lung, 57.4%; in the test with NCI-H322M lung, 56.8%; in the test with HOP-62 NSCLC, 31.2%; in the test on NCI-H460 lung it was 2.88% (active); in the test with HOP-92 NSCLC it was 58.8%. The growth in the test on NCI-H522 lung was 7.09% (active); with A549/ATCC NSCLC, 22.7%; in the test on 786-0 renal, 40.3%; in the test on COLO 205 colon it was -15.8% (active); with DU-145 prostate, 23.9%; with K-562 leukemia, 6.23% (active). Also, the growth in the test with MALME-3M melanoma is 49.1%; in the test on MDA-MB-231 breast, 15.9%; in the test with RXF 393 renal, 39.3%; with SF-268 CNS it was 49.5%; in the test on SF-295 CNS, 4.89% (active); in the test with SF-539 CNS, -4.25% (active). For the same compound, the growth in the test with UACC-257 melanoma is 60.2%; in the test on M14 melanoma it was 16.3%.
In the case of `C#CCOc1cccc(Nc2ncnc3c2ncn3C2CCN(C(=O)CCl)C2)c1` (stereo not given), the growth with NCI-H23 lung was -23.1% (active); in the test on NCI-H226 lung it was 1.03% (active); in the test with NCI-H322M lung it was 87.2%; in the test with HOP-62 NSCLC it was 1.84% (active); in the test with NCI-H460 lung, 24.7%; with HOP-92 NSCLC, -84.5% (active). For the same compound, the growth with NCI-H522 lung was -61.3% (active); with A549/ATCC NSCLC, 54.6%; in the test with 786-0 renal, -72.4% (active); in the test on COLO 205 colon, -72.5% (active); with DU-145 prostate it was -95.4% (active); in the test on K-562 leukemia, 0.116% (active). Also, the growth was -84% (active) in the test with MALME-3M melanoma; -61.2% (active) in the test with MDA-MB-231 breast; -79.4% (active) in the test on RXF 393 renal; -31.6% (active) with SF-268 CNS; 53.4% with SF-295 CNS; -68.5% (active) with SF-539 CNS. Besides, the growth in the test on UACC-257 melanoma was 13.1%; with M14 melanoma it was -48.6% (active).
On to `Ic1ccc(Nc2nc3nonc3nc2Nc2ccc(I)cc2)cc1`, for which the growth is 1.49% (active) in the test with NCI-H23 lung; 0.546% (active) in the test on NCI-H226 lung; 10.9% in the test on NCI-H322M lung; -18.3% (active) with HOP-62 NSCLC; 3.11% (active) with NCI-H460 lung; -16.4% (active) in the test on HOP-92 NSCLC. Besides, the growth is -20.2% (active) in the test with NCI-H522 lung; 4.13% (active) in the test on A549/ATCC NSCLC; 8.27% (active) with 786-0 renal; -62.7% (active) in the test on COLO 205 colon; 22.7% in the test on DU-145 prostate; 4.38% (active) with K-562 leukemia. In addition, the growth in the test on MALME-3M melanoma was -17.9% (active); in the test with MDA-MB-231 breast, -5.93% (active); in the test with RXF 393 renal, -0.305% (active); with SF-268 CNS it was 20.8%; with SF-295 CNS, -47.6% (active); in the test with SF-539 CNS it was 17%. The values for the growth in the test with UACC-257 melanoma and with M14 melanoma were -29.7% (active) and 2.71% (active), respectively.
In the case of `O=C1/C(=C/c2ccccn2)SC(=S)N1N1CCOCC1`, the growth in the test on NCI-H23 lung is 96.7%; with NCI-H226 lung, 95.1%; in the test with NCI-H322M lung, 97.5%; in the test on HOP-62 NSCLC, 96.6%; with NCI-H460 lung it was 104%; with HOP-92 NSCLC, 84.8%. Moreover, the growth was 86.8% in the test with NCI-H522 lung; 103% in the test on A549/ATCC NSCLC; 103% in the test with 786-0 renal; 103% with COLO 205 colon; 104% in the test on DU-145 prostate; 103% with K-562 leukemia. Moreover, the growth in the test with MALME-3M melanoma is 92.2%; in the test on MDA-MB-231 breast, 92%; in the test on RXF 393 renal, 92.5%; in the test on SF-268 CNS it was 99%; in the test with SF-295 CNS, 95.8%; in the test on SF-539 CNS, 105%. Besides, the figures for the growth in the test with UACC-257 melanoma and in the test with M14 melanoma were 91.8% and 100%, respectively.
`CN(C)CCCn1c2c(c3cnccc3c1=O)C(=O)c1ccccc1-2`: the growth in the test with NCI-H23 lung was -10.7% (active); with NCI-H226 lung, -13.8% (active); in the test on NCI-H322M lung it was -7.53% (active); with HOP-62 NSCLC, -1.96% (active); with NCI-H460 lung, -27.2% (active); with HOP-92 NSCLC, -9.59% (active). The growth was -28.2% (active) with NCI-H522 lung; 11.3% with A549/ATCC NSCLC; -4.55% (active) with 786-0 renal; -25% (active) with COLO 205 colon; -16.9% (active) in the test on DU-145 prostate; 3.18% (active) in the test on K-562 leukemia. Further, the growth with MALME-3M melanoma was -45.7% (active); with MDA-MB-231 breast, 0.187% (active); in the test with RXF 393 renal, -28.4% (active); with SF-268 CNS it was -3.3% (active); with SF-295 CNS it was 6.47% (active); with SF-539 CNS it was -6.26% (active). The figures for the growth with UACC-257 melanoma and in the test on M14 melanoma were -26.8% (active) and -47.9% (active), respectively.
For the compound `COC(=O)c1c2c(c(C)[n+]([O-])c1C)C(=O)C(NCc1ccccc1)=CC2=O`, the growth in the test on NCI-H23 lung is 9.17% (active); in the test on NCI-H226 lung, 73.3%; with NCI-H322M lung, 7.15% (active); in the test with HOP-62 NSCLC, 67.1%; in the test on NCI-H460 lung it was 11%; with HOP-92 NSCLC, 71.1%. The growth with NCI-H522 lung was 28.8%; with A549/ATCC NSCLC, 13.7%; in the test with 786-0 renal, 60%; in the test on COLO 205 colon, -9.35% (active); in the test with DU-145 prostate it was 42.4%; in the test on K-562 leukemia it was 24.4%. Moreover, the growth with MALME-3M melanoma is -77.8% (active); in the test with MDA-MB-231 breast it was 10.6%; with RXF 393 renal, 3% (active); with SF-268 CNS, 28.3%; with SF-295 CNS it was 43.5%; in the test on SF-539 CNS, 8.86% (active). Besides, the growth is -22% (active) with UACC-257 melanoma and 9.18% (active) in the test with M14 melanoma.
Consider `COC(=O)/C=C1/SC(=NCc2ccccc2)N(CCc2c[nH]c3ccccc23)C1=O`, for which the growth in the test with NCI-H23 lung was 87.2%; in the test with NCI-H226 lung, 109%; with NCI-H322M lung, 98.9%; in the test with HOP-62 NSCLC it was 102%; in the test on NCI-H460 lung, 91.8%; in the test with HOP-92 NSCLC, 74.6%. The growth in the test on NCI-H522 lung is 77.1%; in the test with A549/ATCC NSCLC, 93.1%; with 786-0 renal, 89.4%; with COLO 205 colon, 98.7%; with DU-145 prostate it was 72.5%; in the test on K-562 leukemia, 48.5%. Besides, the growth in the test on MALME-3M melanoma was 108%; with MDA-MB-231 breast, 91%; with RXF 393 renal, 81.9%; in the test on SF-268 CNS it was 90.3%; in the test on SF-295 CNS it was 89.9%; in the test on SF-539 CNS, 105%. The growth in the test with UACC-257 melanoma was 81.6%; with M14 melanoma, 80.5%.
Take `O=C(CCCCCCCC(=O)N1CCCCC1)N1CCCCC1`: the growth with NCI-H23 lung was 94.6%; in the test on NCI-H226 lung, 109%; in the test with NCI-H322M lung, 115%; in the test on HOP-62 NSCLC it was 110%; in the test on NCI-H460 lung, 98.7%; with HOP-92 NSCLC it was 98.8%. For the same compound, the growth was 88.8% in the test on NCI-H522 lung; 102% in the test with A549/ATCC NSCLC; 105% with 786-0 renal; 113% in the test with COLO 205 colon; 106% with DU-145 prostate; 114% with K-562 leukemia. In addition, the growth was 115% with MALME-3M melanoma; 94.1% in the test with MDA-MB-231 breast; 123% in the test with RXF 393 renal; 104% with SF-268 CNS; 117% in the test with SF-295 CNS; 103% in the test with SF-539 CNS. In addition, the growth in the test on UACC-257 melanoma is 89.3%; in the test on M14 melanoma it was 102%.
